Most compounds without a hit are left out; they make up all but 4.7% or so of the library.
ADAM10 inh – human ADAM10 inhibitors, primary screen, biochemical, QFRET, HTS. recombinant ADAM10, EDANS/DABCYL FRET peptide cleavage, 3 h. 0.62% of 370,000 active. Disintegrin and metalloproteinase domain-containing protein 10 (Homo sapiens), O14672. AID 720582, 2013. inhibition, % at 7 µM;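 active = inhibition above a per-campaign cutoff equal to the mean of compounds falling between control-based bounds plus 3 SD, cut at about 20% in these data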;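 note: 0% = DMSO wells while the 100% control is not disclosed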
DSG3 Ab inh – inhibitors of pemphigus antibody binding to DSG3, primary screen, biochemical, bead-based, flow cytometry, scFv-GFP. binding (percent of control), % at 10 µM. Desmoglein-3 (Homo sapiens), P32926. 0.48% of 310,000 active. DSG3-coupled beads, scFv-anti-DSG3-GFP binding; stronger effect = lower value. AID 588358, 2011;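 active = binding more than 3 SD below its plate's average and above zero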;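 note: hits lower antibody fragment binding to DSG3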
MPTP block – mitochondrial permeability transition pore inhibitors, primary screen, biochemical, isolated mouse mitochondria, absorbance; 1.4% of 360,000 active; inhibition, % at 10 µM; Ca2+ swelling absorbance, 30 min;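 active = inhibition of 50% or more, scaled per plate between neutral and stimulator controls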;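 note: 0% = DMSO wells given calcium and 100% = 1 mM EGTA wells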
proKLK7 act – proKLK7 zymogen activators, primary screen, biochemical, fluorescence intensity; AID 652039, 2013; activation, % at 7 µM; 0.9% of 370,000 active; purified proKLK7, EDANS-DABCYL substrate fluorescence; 100% is mature enzyme control, 0% vehicle;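 active = activation above the mean of all tested compounds plus 3 SD, computed per campaign excluding outliers beyond control limits, cut at about 13% in these data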
ADAM17 inh – ADAM17 inhibitors, primary screen, biochemical, QFRET. Disintegrin and metalloproteinase domain-containing protein 17 (Homo sapiens), P78536. recombinant ADAM17, EDANS/DABCYL FRET peptide cleavage. 0.83% of 370,000 active. inhibition, % at 6.95 µM;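 active = inhibition above the mean of compounds lying between control limits plus 3 SD, set per campaign, cut at about 8.5% in these data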;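 note: 0% = DMSO-only wells as the low control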
Target sequence (P78536 215-824 limits assumed): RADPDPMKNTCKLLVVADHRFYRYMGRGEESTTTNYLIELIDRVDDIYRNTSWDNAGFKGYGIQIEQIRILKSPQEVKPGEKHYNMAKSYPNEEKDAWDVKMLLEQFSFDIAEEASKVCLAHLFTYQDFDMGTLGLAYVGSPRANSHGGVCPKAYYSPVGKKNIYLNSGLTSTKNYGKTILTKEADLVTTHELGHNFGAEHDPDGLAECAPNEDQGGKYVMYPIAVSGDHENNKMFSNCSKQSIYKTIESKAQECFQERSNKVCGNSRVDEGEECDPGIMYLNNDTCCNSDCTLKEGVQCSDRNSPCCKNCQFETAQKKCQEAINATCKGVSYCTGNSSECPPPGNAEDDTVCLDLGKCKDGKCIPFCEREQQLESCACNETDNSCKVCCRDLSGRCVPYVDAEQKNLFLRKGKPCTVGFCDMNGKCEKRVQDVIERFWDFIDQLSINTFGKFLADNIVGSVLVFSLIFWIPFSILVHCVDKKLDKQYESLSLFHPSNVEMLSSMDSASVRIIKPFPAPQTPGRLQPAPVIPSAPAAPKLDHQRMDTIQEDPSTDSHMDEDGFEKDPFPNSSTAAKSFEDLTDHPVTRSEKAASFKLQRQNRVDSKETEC
rCAG RNA binder – binders of r(CAG) RNA repeats, primary screen, biochemical, fluorescence | r(CAG) RNA repeat, TO-PRO-1 dye displacement fluorescence | inhibition, % at 3 µM | 1.3% of 370,000 active;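 active = inhibition above the plate cutoff, the mean of all test compounds on that plate plus 3 SD, cut at about 35% in these data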;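 note: 0% = DMSO alone and 100% = 100 µM mitoxantrone as full dye displacement; higher means more dye released from RNA so lower well fluorescence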
MPTP counter – fluorescence retest of MPTP screen hits in isolated mitochondria, single concentration; shares compounds with MPTP block; membrane potential, Rhodamine 123 fluorescence; inhibition, % at 10 µM; 78% of 5,000 active; in the data active = inhibition above about 22%;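 note: 0% = DMSO vehicle and 100% = positive control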
MPTP swell DR – mitochondrial permeability transition pore inhibitors, dose response, biochemical, absorbance, uHTS hits; shares compounds with MPTP block; isolated mitochondria swelling; IC50, µM; 58% of 780 active; AID 651561, 2012; in the data active = IC50 below about 20 µM
MPTP cs DR – fluorescent counter-screen in isolated mitochondria, dose response, counter-screen for MPTP inhibitor project, biochemical, fluorescence, uHTS hits; isolated mitochondria counterscreen, fluorescence read-out; shares compounds with MPTP block; 49% of 780 active; IC50, µM; in the data active = IC50 below about 80 µM
Active calls of the source: *; i = inactive; · = no result shown.

SMILES	ADAM10 inh	DSG3 Ab inh	MPTP block	proKLK7 act	ADAM17 inh	rCAG RNA binder	MPTP counter	others
Nc1nc(N2CCN(C/C=C/c3ccccc3)CC2)nc2ccccc12	-38	·	63*	1	-16	-8	-6	MPTP swell DR=i;MPTP cs DR=59*
COc1ccc(N2C(=O)c3[nH]nc(-c4ccccc4)c3C2c2cccc(C(F)(F)F)c2)cc1 (centres undefined)	7	·	·	0	8	5	·
Cc1nn(-c2ccccc2)c(C)c1C=NNC(=O)CSc1nc2ccccc2n1C	-4	·	·	0	4	1	·
O=c1cc(-c2ccccc2)oc2ccccc12	-3	·	0	0	-1	0	·
COc1ccccc1CNc1nc(NCc2cccc(OC)c2OC)c2sccc2n1	13	·	51*	1	4	5	95*
O=C(NCc1ccccc1)[C@H]1CCCN1C(=O)[C@H]1CCCN1C(=O)c1cccc2ccccc12	-7	·	·	0	-4	1	·
COC(=O)[C@]12C[C@H](CC(=O)NCc3cccc(C(F)(F)F)c3)C(=O)N(Cc3ccccc3)C1=C[C@H](C(C)(C)C)O[C@@H]2C	11	·	·	0	6	3	·
O=[N+]([O-])c1cccc(-c2nc3ccc([N+](=O)[O-])cc3[nH]2)c1	2	95	93*	0	-2	4	83*
CCCCNc1c(-c2cccc(-c3cc(C(C)=O)cs3)c2)nc2ccc(C)cn12	3	103	11	0	2	4	·
Cn1c(=O)c2ccccc2n2c(=S)[nH]nc12	-2	112	0	0	-4	2	·
CC(C)CCc1noc(CN(C)CCC2CCOCC2)n1	-2	105	1	0	-6	-2	·
O=C(CN1C(=O)/C(=C/c2ccccc2)SC1=S)N1CCN(CCc2ccccn2)CC1	-3	·	0	0	-4	-3	·
Cc1ccc(-n2c(SCC(=O)Nc3ccc(N4CCOCC4)cc3)nc3ccccc3c2=O)cc1	-4	93	5	-1	-2	9	·
COc1ccccc1N=C1NC(=O)/C(=C/c2ccc(N(C)C)cc2)S1	9	128	0	0	1	12	·
O=C(Nc1cccc(C(F)(F)F)c1)C12CC3CC(CC(C3)C1)C2	15	100	64*	0	2	-3	43*
CC(=O)Nc1ccc(NC(=S)Nc2ccc(Br)cc2)cc1	0	102	98*	0	-3	-3	88*
COC(/C(=N/O)c1ccc(Cl)cc1)c1ccccc1 (centres undefined)	9	112	68*	0	3	-1	76*
CC1(C)Cc2c(ccc3ccccc23)C(=O)N1	-29	·	0	1	1	-2	·
C=CCN1C(=O)[C@@H](CC(=O)NCc2ccc(OC)c(OC)c2)[C@]2(C(=O)OC)CCCCC=C12	-10	·	·	0	-2	2	·
S=C(NCCC1=CCCCC1)Nc1ccc(Cl)cc1	1	98	91*	0	1	-4	90*
Cc1cc(=O)[nH]c(SCC(=O)Nc2ccc(Br)cc2)c1C#N	-11	105	96*	1	-1	30	90*
COc1cccc(CN(C)C[C@H]2OCc3cnnn3CCCC(=O)N([C@@H](C)CO)C[C@@H]2C)c1	0	107	-1	0	-1	-1	·
CC1=CC(=O)c2ccccc2C1=O	-9	110	-1	0	-4	2	·
Cc1cc(-c2n[nH]c(=S)n2/N=C/c2ccc(Br)s2)n[nH]1	-3	99	0	0	-1	14	·
Cc1cc(O)c(-c2ccno2)cc1Cl	-114	102	82*	-22	-34	2	88*
SMILES	ADAM10 inh	DSG3 Ab inh	MPTP block	proKLK7 act	ADAM17 inh	rCAG RNA binder	MPTP counter	others
Cc1cc(Cl)ccc1OCC(=O)Nc1ccncc1	-4	100	80*	0	-2	-3	79*
CC12CCC(=O)N1C(C(=O)NNC(=O)c1ccccc1)CS2 (centres undefined)	2	99	-3	0	-1	-5	·
CCCCn1c(NCc2ccccc2O)nc2ccccc21	4	103	2	0	1	1	·
CC(C)C[C@H](N)c1cn([C@@H](CCCCN)C(=O)N2CCNCC2)nn1	12	99	0	0	-3	3	·
Clc1ccc(N/N=C/c2ccncc2)cc1Cl	12	·	70*	0	6	7	56*
CC(C)(C)c1ccc(S(=O)(=O)/N=C2\C=C(NS(=O)(=O)c3ccccc3)C(=O)c3ccccc32)cc1	0	106	99*	1	1	59*	25*
OC(c1cccc(OCc2ccccc2)c1)c1nnc(-c2ccccc2)o1 (centres undefined)	-13	96	104*	0	-2	3	96*
NC(=O)CC(c1ccccc1)c1ccc2c(c1)OCO2 (centres undefined)	-9	109	2	0	-5	-2	·
O=C(Nc1ccc([N+](=O)[O-])cc1)Nc1ccc(OC(F)F)c(Cl)c1	4	·	98*	0	5	22	47*
COC(=O)[C@]12C[C@H](CC(=O)NCCc3ccccc3OC)C(=O)N(Cc3ccccc3)C1=C[C@H](COCc1ccccc1)O[C@@H]2C	7	·	·	0	2	5	·
COc1ccc(-n2nc3c(c2NC(=O)C(C)Oc2ccccc2)CS(=O)(=O)C3)cc1 (centres undefined)	6	106	-1	1	-3	-2	·
O=C(O)c1ccc(N2CC3CC(C2)c2cccc(=O)n2C3)c(NC(=S)Nc2ccc(Br)cc2)c1 (centres undefined)	-2	·	89*	0	-4	13	93*
O=C(COC(=O)/C=C/c1ccco1)Nc1ccccc1	-3	115	-2	0	0	3	·
CC(=O)c1cccc(NS(=O)(=O)c2ccc(N/C=C/C(=O)c3ccc(F)cc3)cc2)c1	0	98	108*	1	2	13	94*
O=C(Nc1ccccc1)Nc1cccc(C(F)(F)F)c1	10	101	96*	-1	3	4	97*

Bioassay records: PubChem BioAssay, several laboratories
